High-throughput results deposited in PubChem BioAssay by NMMLSC.
RPL19A-GFP yeast = modulators of TOR pathway RPL19A-GFP in S. cerevisiae; percent response vs DMSO, % at 10 µM; AID 2025; S. cerevisiae RPL19A-GFP strain, flow cytometry, 3 h; stronger effect = lower value; actives 0.3% (n = 330,000);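 active = percent response vs DMSO below 50%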;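 note: median channel GFP fluorescence of the barcoded RPL19A-GFP strain; ratio of sample median GFP to plate DMSO average so 100% = DMSO; lower means less RPL19A-GFP as with rapamycin TOR inhibition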
CIT2 TOR yeast = alters CIT2-GFP fluorescence in TOR pathway yeast screen; S. cerevisiae CIT2-GFP strain, flow cytometry, 3 h; 100 means same as DMSO wells; GFP response vs DMSO, % at 10 µM; actives 0.065% (n = 320,000);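 active = GFP response relative to DMSO above a set limit, near the screen mean plus 3 SD, cut at about 150% in these data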;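 note: ratio of well median GFP fluorescence to mean of DMSO wells on the plate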
MEP2-GFP yeast = alters MEP2-GFP fluorescence in TOR pathway yeast screen. actives 0.51% (n = 330,000). GFP response vs DMSO, % at 10 µM. S. cerevisiae MEP2-GFP strain, flow cytometry GFP, 3 h; 100% = DMSO control level;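 active = GFP response versus DMSO above a set limit, roughly screen mean plus 3 SD, cut at about 180% in these data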;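 note: median GFP fluorescence of the barcode-gated MEP2-GFP cells per well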
AGP1-GFP MLPCN = alters AGP1-GFP fluorescence in TOR pathway yeast screen; S. cerevisiae AGP1-GFP multiplex flow cytometry, 3 h; GFP as percent of DMSO wells; GFP response vs DMSO, % at 10 µM; actives 0.02% (n = 320,000);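 active = GFP response relative to DMSO above a set limit, near screen average plus 3 SD, cut at about 150% in these data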;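 note: median GFP channel fluorescence of the gated AGP1 strain per well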
LAP4 TOR yeast = yeast TOR pathway LAP4-GFP modulation; GFP response vs DMSO, % at 10 µM; S. cerevisiae LAP4-GFP multiplex, flow cytometry GFP, 3 h; median GFP as percent of DMSO wells; actives 0.34% (n = 320,000);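 active = GFP response vs DMSO above a set limit, about the screen mean plus 3 SD, cut at about 150% in these data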
LAP4 cherry2 = yeast LAP4-GFP modulation, second cherry pick | S. cerevisiae LAP4-GFP strain, flow cytometry GFP, 3 h | actives 20% (n = 590) | AID 2621 | shares compounds with LAP4 TOR yeast | GFP response vs DMSO, % at 10 µM;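 active = GFP signal as percent of the solvent control above about 150%, meaning raised reporter expression, limit read from the data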;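 note: ratio of well median GFP fluorescence to plate DMSO mean so 100% = DMSO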
MEP2 cherry2 = yeast MEP2-GFP modulation, second cherry pick; S. cerevisiae MEP2-GFP strain, flow cytometry GFP, 3 h; GFP response vs DMSO, % at 10 µM; actives 10% (n = 590); shares compounds with LAP4 TOR yeast;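 active = GFP signal above 150% of the solvent control wells, that is a rise of more than half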;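 note: median channel GFP fluorescence of all gated yeast cells per well; ratio of median GFP to plate DMSO average so 100% = DMSO level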
RPL19A GFP CP2 = reconfirmed modulator of RPL19A-GFP TOR reporter in yeast. shares compounds with LAP4 TOR yeast. GFP response vs DMSO, % at 10 µM. actives 3% (n = 590). AID 2623. S. cerevisiae RPL19A-GFP strain, flow cytometry GFP, 3 h; stronger effect = lower value; 100% means same as DMSO wells;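 active = under 65% GFP response relative to DMSO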;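 note: median GFP channel fluorescence per well over the all cells gate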
CIT2 GFP CP2 = second confirmation of modulators of TOR reporter CIT2-GFP in yeast; S. cerevisiae CIT2-GFP strain, flow cytometry GFP, 3 h; DMSO control wells read 100%; actives 8% (n = 590); shares compounds with LAP4 TOR yeast; GFP response vs DMSO, % at 10 µM; AID 2624;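 active = GFP response vs DMSO above about 150%, limit read from the data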;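 note: median green fluorescence per well over all gated yeast cells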
AGP1 GFP CP2 = reconfirmed modulator of AGP1-GFP TOR reporter in yeast; 590 tested, under 10 active; S. cerevisiae AGP1-GFP strain, flow cytometry GFP, 3 h; AID 2643; shares compounds with LAP4 TOR yeast; percent response vs DMSO, % at 10 µM;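 active = over 150 percent of DMSO response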;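 note: median GFP channel fluorescence over all cells without mother daughter split; sample median GFP divided by mean DMSO control so 100% equals DMSO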
Yeast autofluor = counter-screen for compound autofluorescence in yeast s288c cells; shares compounds with LAP4 TOR yeast; S. cerevisiae s288c, 520 nm autofluorescence, flow cytometry, 3 h; stronger effect = higher value; zero means same as solvent-only cells; fluorescence change (kMESF span) at 33 µM; 610 tested, under 10 active; AID 2757;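 active = fluorescence span over the dose series, or activity score, above about 33, limit read from the data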
Yeast autofl DR = TOR screen hit shows autofluorescence in yeast s288c; shares compounds with LAP4 TOR yeast; S. cerevisiae s288c parental, compound autofluorescence, flow cytometry, 3 h; fluorescence change (span) at 33 µM; 110 tested, under 10 active; AID 488829;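 active = fluorescence change span, or the activity score built from it, above 25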
TORC1 bypass gr = wildtype yeast growth loss with TORC1 bypass cells unaffected | shares compounds with LAP4 TOR yeast | S. cerevisiae BY4741 spot growth rating, 48-72 h; stronger effect = lower value | growth rating (0-3) at 30 µM | 120 tested, under 10 active | AID 504456;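 active = growth rating at most 1 for wild type yeast while the TORC1 bypass strain still grows fully, rated 3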
The depositor's hits bear a star; [ ] = another dose, or the depositor's remark. Shown are actives, neighbours in structure and some others; about 0.93% of the full set was active somewhere.

What do the screens show for `O=C(Nc1nnc(-c2ccc3c(c2)CCCC3)o1)c1c(F)cccc1F`?
RPL19A-GFP yeast: 90; CIT2 TOR yeast: 88; MEP2-GFP yeast: 83; AGP1-GFP MLPCN: 96; LAP4 TOR yeast: 96

What do the screens show for `Cc1ccccc1N=Nc1ccc(O)c2ncccc12`?
RPL19A-GFP yeast: 97; CIT2 TOR yeast: 99; MEP2-GFP yeast: 103; AGP1-GFP MLPCN: 101; LAP4 TOR yeast: 178*; LAP4 cherry2: 216*; MEP2 cherry2: 123; RPL19A GFP CP2: 102; CIT2 GFP CP2: 156*; AGP1 GFP CP2: 105; Yeast autofluor: 0.3

Results for O=C(CC(=O)c1ccccc1)Nc1ccccc1 ?
RPL19A-GFP yeast: 89; CIT2 TOR yeast: 82; MEP2-GFP yeast: 95; AGP1-GFP MLPCN: 89; LAP4 TOR yeast: 92; LAP4 cherry2: 106; MEP2 cherry2: 102; RPL19A GFP CP2: 101; CIT2 GFP CP2: 101; AGP1 GFP CP2: 98

How did CCOC(=O)CNC(=O)Cn1cnc2c(nnn2-c2cccc(OC)c2)c1=O do in these assays?
RPL19A-GFP yeast: 102; CIT2 TOR yeast: 94; MEP2-GFP yeast: 102; AGP1-GFP MLPCN: 96; LAP4 TOR yeast: 102

What do the screens show for `O=C(NCCc1ccccc1)C(c1ccccc1)N(C(=O)c1csnn1)C1CC1` (stereo not given)?
RPL19A-GFP yeast: 102; CIT2 TOR yeast: 103; MEP2-GFP yeast: 110; AGP1-GFP MLPCN: 108; LAP4 TOR yeast: 110

What do the screens show for `O=C(NOC(=O)c1ccccc1)c1ccccc1`?
RPL19A-GFP yeast: 93; CIT2 TOR yeast: 79; MEP2-GFP yeast: 102; AGP1-GFP MLPCN: 65; LAP4 TOR yeast: 164*; Yeast autofluor: 2.3

How did COC(CNC(=O)c1ccc2c3c(onc13)-c1ccccc1C2=O)OC do in these assays?
RPL19A-GFP yeast: 72; CIT2 TOR yeast: 90; MEP2-GFP yeast: 91; AGP1-GFP MLPCN: 66; LAP4 TOR yeast: 230*; Yeast autofluor: 5.3

How did CN(C)c1ccc(/C=C/c2cc[n+](C)cc2)cc1 do in these assays?
RPL19A-GFP yeast: 116; CIT2 TOR yeast: 182*; MEP2-GFP yeast: 249*; AGP1-GFP MLPCN: 123; LAP4 TOR yeast: 199*; Yeast autofluor: 11

Results for O=c1c2sc(-c3ccccc3)cc2nc2n1CCC2 ?
RPL19A-GFP yeast: 59; CIT2 TOR yeast: 72; MEP2-GFP yeast: 101; AGP1-GFP MLPCN: 60; LAP4 TOR yeast: 121; LAP4 cherry2: 101; MEP2 cherry2: 101; RPL19A GFP CP2: 59*; CIT2 GFP CP2: 90; AGP1 GFP CP2: 66; Yeast autofluor: 0.91

How did COc1cc(/C=C2\C(=O)ON=C2c2ccc(Cl)cc2)ccc1O do in these assays?
RPL19A-GFP yeast: 85; CIT2 TOR yeast: 89; MEP2-GFP yeast: 98; AGP1-GFP MLPCN: 87; LAP4 TOR yeast: 224*; Yeast autofluor: 0.5

How did N/C(Cc1ccc(Cl)cc1Cl)=N\OC(=O)c1cccs1 do in these assays?
RPL19A-GFP yeast: 77; CIT2 TOR yeast: 130; MEP2-GFP yeast: 111; AGP1-GFP MLPCN: 47; LAP4 TOR yeast: 217*; LAP4 cherry2: 197*; MEP2 cherry2: 159*; RPL19A GFP CP2: 84; CIT2 GFP CP2: 186*; AGP1 GFP CP2: 75; Yeast autofluor: 1.4

Results for COCCNc1nc(-c2cc(C(=O)Nc3ccccc3)on2)cc(C(C)C)n1 ?
RPL19A-GFP yeast: 88; CIT2 TOR yeast: 62; MEP2-GFP yeast: 92; AGP1-GFP MLPCN: 70; LAP4 TOR yeast: 133; LAP4 cherry2: 103; MEP2 cherry2: 102; RPL19A GFP CP2: 98; CIT2 GFP CP2: 96; AGP1 GFP CP2: 101

What do the screens show for `CN(CCO)c1ncnc2c1sc1nc(N3CCOCC3)c3c(c12)CCC3`?
RPL19A-GFP yeast: 108; CIT2 TOR yeast: 112; MEP2-GFP yeast: 110; AGP1-GFP MLPCN: 111; LAP4 TOR yeast: 116

What do the screens show for `CS(=O)(=O)N1N=C(c2ccccc2)CC1c1ccc2c(c1)OCO2` (stereo not given)?
RPL19A-GFP yeast: 126; CIT2 TOR yeast: 243*; MEP2-GFP yeast: 305*; AGP1-GFP MLPCN: 125; LAP4 TOR yeast: 243*; Yeast autofluor: 83*

Results for CCCCC1OC23CCCCC2C(C#N)(C(=N)O3)C1(C#N)C#N (stereo not given) ?
RPL19A-GFP yeast: 64; CIT2 TOR yeast: 93; MEP2-GFP yeast: 189*; AGP1-GFP MLPCN: 70; LAP4 TOR yeast: 97; Yeast autofluor: 0.31

What do the screens show for `CCN(Cc1ccccc1)C(=O)C(=O)c1cn(CC(=O)N2CCCC2)c2ccccc12`?
RPL19A-GFP yeast: 102; CIT2 TOR yeast: 178*; MEP2-GFP yeast: 105; AGP1-GFP MLPCN: 112; LAP4 TOR yeast: 102; LAP4 cherry2: 98; MEP2 cherry2: 102; RPL19A GFP CP2: 100; CIT2 GFP CP2: 106; AGP1 GFP CP2: 102

Results for CC(=O)N/C(N)=N/c1nc2cc([N+](=O)[O-])ccc2o1 ?
RPL19A-GFP yeast: 97; CIT2 TOR yeast: 105; MEP2-GFP yeast: 98; AGP1-GFP MLPCN: 104; LAP4 TOR yeast: 115

How did CCOc1ccc2nc(N/C(N)=N/C(=S)Nc3ccc(C)c(C)c3)nc(C)c2c1 do in these assays?
RPL19A-GFP yeast: 102; CIT2 TOR yeast: 97; MEP2-GFP yeast: 102; AGP1-GFP MLPCN: 96; LAP4 TOR yeast: 103
